Test results as given in article PMC7862700, “An all-to-all approach to the identification of sequence-specific readers for epigenetic DNA modifications on cytosine”.

Experiments:
Experiment in all cases: DAPPL (digital affinity profiling via proximity ligation, sequencing); 10 mM Tris-HCl pH 7.5, 50 mM NaCl, 1 mM DTT, 4% glycerol, room temperature, 30 min; GST-TFs on glutathione beads, 16-mer random dsDNA library, 0.1% formaldehyde crosslink after washing; high values mean tight binding
FLI1 = target: T1, FLI1 (Homo sapiens, UniProt Q01543 1-452); conditions: protein: recombinant; tags: N-terminal GST; dsDNA, one strand shown
T1 sequence: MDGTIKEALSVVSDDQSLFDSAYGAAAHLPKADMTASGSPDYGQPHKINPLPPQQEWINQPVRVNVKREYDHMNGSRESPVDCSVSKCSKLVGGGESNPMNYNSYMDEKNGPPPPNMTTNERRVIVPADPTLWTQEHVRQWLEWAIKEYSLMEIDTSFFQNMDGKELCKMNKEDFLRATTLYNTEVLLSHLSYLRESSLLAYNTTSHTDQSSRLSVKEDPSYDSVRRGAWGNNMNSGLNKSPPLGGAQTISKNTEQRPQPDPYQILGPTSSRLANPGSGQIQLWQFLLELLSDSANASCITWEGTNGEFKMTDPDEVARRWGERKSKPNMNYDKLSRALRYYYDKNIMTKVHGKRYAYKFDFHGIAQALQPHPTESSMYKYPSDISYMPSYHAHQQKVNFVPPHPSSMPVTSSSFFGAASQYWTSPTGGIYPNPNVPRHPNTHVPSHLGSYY
Outline: (§1)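 Binding signal is each hexamer's read frequency for a factor divided by its frequency in the tag-only sample. The factors were GST-fused human transcription factors from yeast, captured on glutathione beads, DNA-barcoded and pooled with that sample. Pools were incubated with 200 nmole of a random double-stranded 16-mer DNA library in Tris/NaCl/DTT/glycerol buffer at room temperature for 30 min, then washed, crosslinked with 0.1% formaldehyde, proximity-ligated with BsaI/T4 ligase (1 h, 37 °C), PCR-amplified and sequenced on an Illumina NextSeq500.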

ELK1 = target: T2, ELK1 (Homo sapiens, UniProt P19419 1-428); conditions: protein: recombinant; tags: N-terminal GST; dsDNA, one strand shown
T2 sequence: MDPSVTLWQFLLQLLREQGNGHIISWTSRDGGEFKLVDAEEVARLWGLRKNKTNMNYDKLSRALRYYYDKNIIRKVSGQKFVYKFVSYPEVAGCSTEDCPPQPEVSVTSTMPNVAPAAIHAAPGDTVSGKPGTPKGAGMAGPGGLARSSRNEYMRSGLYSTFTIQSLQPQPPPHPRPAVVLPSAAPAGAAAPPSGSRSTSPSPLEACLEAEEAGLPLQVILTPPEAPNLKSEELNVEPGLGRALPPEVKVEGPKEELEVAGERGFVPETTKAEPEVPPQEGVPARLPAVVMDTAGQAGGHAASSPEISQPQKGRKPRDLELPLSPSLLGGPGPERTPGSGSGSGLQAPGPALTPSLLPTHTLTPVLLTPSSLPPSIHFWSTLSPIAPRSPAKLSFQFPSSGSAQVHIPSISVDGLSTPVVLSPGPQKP
Outline: as §1

GABPA = target: T3, GABPA (Homo sapiens, UniProt Q06546 1-454); conditions: protein: recombinant; tags: N-terminal GST; dsDNA, one strand shown
T3 sequence: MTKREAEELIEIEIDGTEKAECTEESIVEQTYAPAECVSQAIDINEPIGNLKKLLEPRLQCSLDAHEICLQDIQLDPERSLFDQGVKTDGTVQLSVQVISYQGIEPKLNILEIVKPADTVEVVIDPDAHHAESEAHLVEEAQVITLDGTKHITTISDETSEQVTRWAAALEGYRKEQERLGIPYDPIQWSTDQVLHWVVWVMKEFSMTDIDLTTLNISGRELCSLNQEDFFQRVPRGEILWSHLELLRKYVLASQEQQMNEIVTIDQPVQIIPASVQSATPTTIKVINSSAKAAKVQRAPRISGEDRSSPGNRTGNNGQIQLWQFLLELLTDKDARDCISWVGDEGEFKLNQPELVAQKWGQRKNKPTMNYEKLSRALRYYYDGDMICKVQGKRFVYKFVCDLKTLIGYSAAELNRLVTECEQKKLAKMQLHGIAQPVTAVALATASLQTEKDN
Outline: as §1

ERG = target: T4, ERG (Homo sapiens, UniProt P11308 1-479); conditions: protein: recombinant; tags: N-terminal GST; dsDNA, one strand shown
T4 sequence: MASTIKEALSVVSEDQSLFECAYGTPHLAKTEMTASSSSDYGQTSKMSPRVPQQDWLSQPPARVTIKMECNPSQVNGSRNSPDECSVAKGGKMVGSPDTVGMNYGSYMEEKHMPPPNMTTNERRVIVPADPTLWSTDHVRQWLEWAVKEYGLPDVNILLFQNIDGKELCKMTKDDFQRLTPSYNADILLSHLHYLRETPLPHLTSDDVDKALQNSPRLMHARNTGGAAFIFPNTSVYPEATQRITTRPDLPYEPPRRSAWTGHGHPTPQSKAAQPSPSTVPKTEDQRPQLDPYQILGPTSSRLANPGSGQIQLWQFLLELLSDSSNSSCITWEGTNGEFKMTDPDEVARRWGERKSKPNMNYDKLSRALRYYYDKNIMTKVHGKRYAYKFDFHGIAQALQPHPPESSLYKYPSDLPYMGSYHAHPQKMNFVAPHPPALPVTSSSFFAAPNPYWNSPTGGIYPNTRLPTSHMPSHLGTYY
Outline: as §1

ELF1 = ELF1 (Homo sapiens, UniProt P32519 1-619); conditions: protein: recombinant; tags: N-terminal GST; dsDNA, one strand shown
Chain of ELF1 (P32519 whole entry): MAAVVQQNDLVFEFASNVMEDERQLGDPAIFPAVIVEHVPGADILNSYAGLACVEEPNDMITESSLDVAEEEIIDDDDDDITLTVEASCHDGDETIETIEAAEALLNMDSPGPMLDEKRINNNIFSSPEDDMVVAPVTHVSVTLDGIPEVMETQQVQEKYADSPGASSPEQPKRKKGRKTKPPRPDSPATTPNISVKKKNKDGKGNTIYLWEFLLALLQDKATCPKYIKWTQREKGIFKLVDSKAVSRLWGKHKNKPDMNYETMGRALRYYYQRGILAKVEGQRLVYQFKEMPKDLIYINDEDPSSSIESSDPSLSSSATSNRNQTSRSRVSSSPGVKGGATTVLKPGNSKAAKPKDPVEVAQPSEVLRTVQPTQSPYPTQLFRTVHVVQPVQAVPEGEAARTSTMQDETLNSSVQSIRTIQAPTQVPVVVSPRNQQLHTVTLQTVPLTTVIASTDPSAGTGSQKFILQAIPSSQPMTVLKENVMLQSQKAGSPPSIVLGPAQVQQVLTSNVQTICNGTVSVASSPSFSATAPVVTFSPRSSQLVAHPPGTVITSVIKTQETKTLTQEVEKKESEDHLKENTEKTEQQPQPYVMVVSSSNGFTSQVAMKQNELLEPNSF
Outline: as §1

EHF = target: T5, EHF (Homo sapiens, UniProt Q9NZC4 1-300); conditions: protein: recombinant; tags: N-terminal GST; dsDNA, one strand shown
T5 sequence: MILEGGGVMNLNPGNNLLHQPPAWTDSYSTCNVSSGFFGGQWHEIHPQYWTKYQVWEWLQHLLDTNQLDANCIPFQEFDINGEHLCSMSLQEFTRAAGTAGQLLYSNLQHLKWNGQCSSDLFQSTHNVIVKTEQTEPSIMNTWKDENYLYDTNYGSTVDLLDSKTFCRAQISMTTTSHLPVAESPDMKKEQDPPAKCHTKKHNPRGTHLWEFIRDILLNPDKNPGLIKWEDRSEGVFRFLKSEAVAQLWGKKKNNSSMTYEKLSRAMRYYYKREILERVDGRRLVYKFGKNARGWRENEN
Outline: as §1

SPI1 = SPI1 (Homo sapiens, UniProt P17947 1-270); conditions: protein: recombinant; tags: N-terminal GST; dsDNA, one strand shown
Outline: as §1

SPIB = SPIB (Homo sapiens, UniProt Q01892 1-262); conditions: protein: recombinant; tags: N-terminal GST; dsDNA, one strand shown
Chain of SPIB (Q01892 whole entry): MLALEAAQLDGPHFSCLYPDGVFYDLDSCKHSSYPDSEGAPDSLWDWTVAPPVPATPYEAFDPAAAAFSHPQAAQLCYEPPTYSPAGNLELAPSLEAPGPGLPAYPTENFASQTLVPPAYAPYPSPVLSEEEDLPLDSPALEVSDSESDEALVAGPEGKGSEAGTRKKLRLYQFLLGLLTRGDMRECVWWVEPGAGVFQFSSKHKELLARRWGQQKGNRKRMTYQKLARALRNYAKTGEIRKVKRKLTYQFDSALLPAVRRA
Outline: as §1

ELK3 = target: T6, ELK3 (Homo sapiens, UniProt P41970 1-407); conditions: protein: recombinant; tags: N-terminal GST; dsDNA, one strand shown
T6 sequence: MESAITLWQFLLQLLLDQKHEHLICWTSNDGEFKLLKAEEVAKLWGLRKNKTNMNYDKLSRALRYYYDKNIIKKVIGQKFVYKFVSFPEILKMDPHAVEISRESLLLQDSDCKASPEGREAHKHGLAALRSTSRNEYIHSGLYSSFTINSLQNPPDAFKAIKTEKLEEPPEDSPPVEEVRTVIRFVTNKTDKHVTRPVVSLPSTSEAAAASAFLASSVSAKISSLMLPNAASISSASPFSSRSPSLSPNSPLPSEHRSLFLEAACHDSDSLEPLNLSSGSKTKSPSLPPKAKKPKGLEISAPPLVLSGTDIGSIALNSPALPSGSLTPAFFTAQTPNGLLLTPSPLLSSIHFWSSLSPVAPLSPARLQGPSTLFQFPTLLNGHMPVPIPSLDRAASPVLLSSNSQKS
Outline: as §1

FEV = target: T7, FEV (Homo sapiens, UniProt Q99581 1-238); conditions: protein: recombinant; tags: N-terminal GST; dsDNA, one strand shown
T7 sequence: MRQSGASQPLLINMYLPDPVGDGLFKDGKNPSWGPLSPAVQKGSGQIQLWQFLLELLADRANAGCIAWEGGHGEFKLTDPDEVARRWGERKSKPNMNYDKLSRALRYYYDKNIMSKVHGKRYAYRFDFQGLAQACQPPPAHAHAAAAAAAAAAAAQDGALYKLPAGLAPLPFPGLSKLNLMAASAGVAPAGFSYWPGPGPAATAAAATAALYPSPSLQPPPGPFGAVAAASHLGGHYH
Outline: as §1

ETV5 = ETV5 (Homo sapiens, UniProt P41161 1-510); conditions: protein: recombinant; tags: N-terminal GST; dsDNA, one strand shown
Chain of ETV5 (P41161 whole entry): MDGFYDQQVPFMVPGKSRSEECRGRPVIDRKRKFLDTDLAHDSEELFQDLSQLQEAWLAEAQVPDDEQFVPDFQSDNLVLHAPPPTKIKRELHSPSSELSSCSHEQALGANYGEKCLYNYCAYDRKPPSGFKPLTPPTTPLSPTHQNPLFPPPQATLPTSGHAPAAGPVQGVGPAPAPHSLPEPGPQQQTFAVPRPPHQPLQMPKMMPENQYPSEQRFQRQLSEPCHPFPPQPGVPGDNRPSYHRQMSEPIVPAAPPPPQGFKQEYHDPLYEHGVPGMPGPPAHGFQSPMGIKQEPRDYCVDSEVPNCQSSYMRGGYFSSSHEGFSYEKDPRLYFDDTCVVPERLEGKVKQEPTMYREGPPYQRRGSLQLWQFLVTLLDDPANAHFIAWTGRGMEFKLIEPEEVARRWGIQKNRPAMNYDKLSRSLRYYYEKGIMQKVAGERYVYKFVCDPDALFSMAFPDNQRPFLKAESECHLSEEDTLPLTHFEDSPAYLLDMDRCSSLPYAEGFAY
Outline: as §1

HSF1 = HSF1 (Homo sapiens, UniProt Q00613 1-529); conditions: protein: recombinant; tags: N-terminal GST; chain copies: 3; dsDNA, one strand shown
Chain of HSF1 (Q00613 whole entry): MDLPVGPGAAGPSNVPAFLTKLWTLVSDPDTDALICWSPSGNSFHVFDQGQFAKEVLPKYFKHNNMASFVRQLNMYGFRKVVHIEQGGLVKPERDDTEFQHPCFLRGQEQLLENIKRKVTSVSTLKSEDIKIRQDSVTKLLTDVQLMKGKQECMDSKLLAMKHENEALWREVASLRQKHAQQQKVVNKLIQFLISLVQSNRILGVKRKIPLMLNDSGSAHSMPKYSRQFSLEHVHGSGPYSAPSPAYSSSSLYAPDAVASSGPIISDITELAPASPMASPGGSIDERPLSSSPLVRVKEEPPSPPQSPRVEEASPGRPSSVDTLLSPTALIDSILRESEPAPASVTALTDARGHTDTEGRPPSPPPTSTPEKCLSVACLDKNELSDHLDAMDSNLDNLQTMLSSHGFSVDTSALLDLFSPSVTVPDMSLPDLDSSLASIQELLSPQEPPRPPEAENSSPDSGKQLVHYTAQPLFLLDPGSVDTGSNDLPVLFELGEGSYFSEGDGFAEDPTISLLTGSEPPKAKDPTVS
Outline: as §1

SPIC = target: T8, SPIC (Homo sapiens, UniProt Q8N5J4 1-248); conditions: protein: recombinant; tags: N-terminal GST; dsDNA, one strand shown
T8 sequence: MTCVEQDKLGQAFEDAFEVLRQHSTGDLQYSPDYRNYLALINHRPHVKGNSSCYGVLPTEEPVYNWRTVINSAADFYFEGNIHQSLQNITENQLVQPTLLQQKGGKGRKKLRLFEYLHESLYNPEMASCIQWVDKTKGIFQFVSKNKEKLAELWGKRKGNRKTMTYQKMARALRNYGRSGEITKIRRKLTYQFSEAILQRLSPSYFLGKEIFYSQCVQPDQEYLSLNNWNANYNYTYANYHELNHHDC
Outline: as §1

ELF4 = ELF4 (Homo sapiens, UniProt Q99607 1-663); conditions: protein: recombinant; tags: N-terminal GST; dsDNA, one strand shown
Chain of ELF4 (Q99607 whole entry): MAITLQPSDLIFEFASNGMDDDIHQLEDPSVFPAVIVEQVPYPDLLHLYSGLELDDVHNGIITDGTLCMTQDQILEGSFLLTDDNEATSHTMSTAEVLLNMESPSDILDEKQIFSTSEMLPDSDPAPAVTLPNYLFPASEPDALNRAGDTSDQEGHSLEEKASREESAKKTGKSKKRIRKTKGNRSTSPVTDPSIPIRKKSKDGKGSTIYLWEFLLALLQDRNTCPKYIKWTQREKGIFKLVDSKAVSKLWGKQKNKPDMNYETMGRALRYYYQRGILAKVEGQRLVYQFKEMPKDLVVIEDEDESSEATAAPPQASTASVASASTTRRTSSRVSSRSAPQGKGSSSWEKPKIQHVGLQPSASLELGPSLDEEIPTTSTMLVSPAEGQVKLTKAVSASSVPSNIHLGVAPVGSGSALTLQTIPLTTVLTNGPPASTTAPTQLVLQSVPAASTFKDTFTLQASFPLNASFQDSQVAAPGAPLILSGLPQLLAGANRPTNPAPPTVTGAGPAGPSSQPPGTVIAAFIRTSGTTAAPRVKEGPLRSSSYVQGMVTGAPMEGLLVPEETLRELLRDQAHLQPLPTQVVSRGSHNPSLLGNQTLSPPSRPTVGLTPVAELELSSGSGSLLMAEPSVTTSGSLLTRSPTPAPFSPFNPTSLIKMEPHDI
Outline: as §1

ELK4 = target: T9, ELK4 (Homo sapiens, UniProt P28324-2 1-405); conditions: protein: recombinant; tags: N-terminal GST; dsDNA, one strand shown
T9 sequence: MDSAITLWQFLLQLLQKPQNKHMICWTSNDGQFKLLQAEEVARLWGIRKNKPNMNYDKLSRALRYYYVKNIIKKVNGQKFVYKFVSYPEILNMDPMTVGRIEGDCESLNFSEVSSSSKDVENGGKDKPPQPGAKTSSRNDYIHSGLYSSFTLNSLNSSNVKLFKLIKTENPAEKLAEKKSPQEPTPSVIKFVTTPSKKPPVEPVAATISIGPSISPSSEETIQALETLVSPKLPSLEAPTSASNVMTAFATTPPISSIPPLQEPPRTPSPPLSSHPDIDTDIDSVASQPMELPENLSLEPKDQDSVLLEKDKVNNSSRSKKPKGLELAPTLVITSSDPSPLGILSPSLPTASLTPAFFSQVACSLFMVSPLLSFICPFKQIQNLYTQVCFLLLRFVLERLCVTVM
Outline: as §1

ETV2 = target: T10, ETV2 (Homo sapiens, UniProt O00321 1-342); conditions: protein: recombinant; tags: N-terminal GST; dsDNA, one strand shown
T10 sequence: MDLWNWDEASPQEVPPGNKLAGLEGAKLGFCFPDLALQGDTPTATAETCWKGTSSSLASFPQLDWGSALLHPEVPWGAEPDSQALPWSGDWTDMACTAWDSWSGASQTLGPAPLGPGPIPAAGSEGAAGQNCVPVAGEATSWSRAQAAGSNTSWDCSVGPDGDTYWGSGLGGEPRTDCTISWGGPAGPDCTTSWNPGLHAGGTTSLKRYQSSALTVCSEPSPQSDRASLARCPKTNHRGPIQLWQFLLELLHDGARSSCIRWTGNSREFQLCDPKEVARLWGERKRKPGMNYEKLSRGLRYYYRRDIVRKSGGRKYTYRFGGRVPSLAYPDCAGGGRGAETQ
Outline: as §1

ELF3 = target: T11, ELF3 (Homo sapiens, UniProt P78545 1-371); conditions: protein: recombinant; tags: N-terminal GST; dsDNA, one strand shown
T11 sequence: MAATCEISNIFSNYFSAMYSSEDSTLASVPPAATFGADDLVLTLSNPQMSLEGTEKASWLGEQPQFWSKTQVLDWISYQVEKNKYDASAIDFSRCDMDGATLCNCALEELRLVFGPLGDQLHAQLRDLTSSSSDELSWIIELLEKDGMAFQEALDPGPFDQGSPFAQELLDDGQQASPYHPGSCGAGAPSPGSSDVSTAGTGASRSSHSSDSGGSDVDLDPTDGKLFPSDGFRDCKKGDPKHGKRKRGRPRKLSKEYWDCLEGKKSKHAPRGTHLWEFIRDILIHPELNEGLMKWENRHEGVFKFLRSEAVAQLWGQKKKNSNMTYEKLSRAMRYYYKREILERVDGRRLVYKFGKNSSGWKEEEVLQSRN
Outline: as §1

CRX = CRX (Homo sapiens, UniProt O43186 1-299); conditions: protein: recombinant; tags: N-terminal GST; dsDNA, one strand shown
Chain of CRX (O43186 whole entry): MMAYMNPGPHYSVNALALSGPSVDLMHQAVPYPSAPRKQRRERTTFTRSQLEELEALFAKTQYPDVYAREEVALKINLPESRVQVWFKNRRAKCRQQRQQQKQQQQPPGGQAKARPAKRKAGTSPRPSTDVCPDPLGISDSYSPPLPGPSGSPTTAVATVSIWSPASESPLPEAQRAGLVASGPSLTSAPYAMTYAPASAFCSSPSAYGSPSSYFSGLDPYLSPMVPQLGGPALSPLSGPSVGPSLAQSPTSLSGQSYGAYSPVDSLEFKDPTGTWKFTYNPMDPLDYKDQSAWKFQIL
Outline: as §1

ETV1 = ETV1 (Homo sapiens, UniProt P50549 1-477); conditions: protein: recombinant; tags: N-terminal GST; dsDNA, one strand shown
Chain of ETV1 (P50549 whole entry): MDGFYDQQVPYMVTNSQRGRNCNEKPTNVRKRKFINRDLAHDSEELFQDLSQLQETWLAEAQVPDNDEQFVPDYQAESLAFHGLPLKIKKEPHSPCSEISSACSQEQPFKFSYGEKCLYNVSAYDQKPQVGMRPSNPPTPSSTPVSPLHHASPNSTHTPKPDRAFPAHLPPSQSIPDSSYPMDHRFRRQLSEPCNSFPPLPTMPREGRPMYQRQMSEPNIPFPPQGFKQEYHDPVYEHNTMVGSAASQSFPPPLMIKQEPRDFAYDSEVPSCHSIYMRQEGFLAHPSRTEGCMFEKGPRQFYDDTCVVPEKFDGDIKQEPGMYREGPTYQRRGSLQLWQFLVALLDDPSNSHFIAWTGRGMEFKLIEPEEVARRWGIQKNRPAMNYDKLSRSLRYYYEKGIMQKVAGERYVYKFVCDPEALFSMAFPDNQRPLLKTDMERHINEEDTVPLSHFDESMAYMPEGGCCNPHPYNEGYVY
Outline: as §1

Sequence: TCACAA
- binding signal (FLI1): 1.18 fold enrichment (6-mer frequency, TF over GST control)
- binding signal (ELK1): 1.14 fold enrichment (6-mer frequency, TF over GST control)
- binding signal (GABPA): 1.21 fold enrichment (6-mer frequency, TF over GST control)
- binding signal (ERG): 1.11 fold enrichment (6-mer frequency, TF over GST control)
- binding signal (ELF1): 1.23 fold enrichment (6-mer frequency, TF over GST control)
- binding signal (EHF): 1.11 fold enrichment (6-mer frequency, TF over GST control)
- binding signal (SPI1): 1.06 fold enrichment (6-mer frequency, TF over GST control)
- binding signal (SPIB): 1.13 fold enrichment (6-mer frequency, TF over GST control)
- binding signal (ELK3): 1.17 fold enrichment (6-mer frequency, TF over GST control)
- binding signal (FEV): 1.14 fold enrichment (6-mer frequency, TF over GST control)
- binding signal (ETV5): 1.12 fold enrichment (6-mer frequency, TF over GST control)
- binding signal (HSF1): 1.03 fold enrichment (6-mer frequency, TF over GST control)
- binding signal (SPIC): 1.18 fold enrichment (6-mer frequency, TF over GST control)
- binding signal (ELF4): 1.12 fold enrichment (6-mer frequency, TF over GST control)
- binding signal (ELK4): 1.21 fold enrichment (6-mer frequency, TF over GST control)
- binding signal (ETV2): 1.16 fold enrichment (6-mer frequency, TF over GST control)
- binding signal (ELF3): 1.15 fold enrichment (6-mer frequency, TF over GST control)
- binding signal (CRX): 1.09 fold enrichment (6-mer frequency, TF over GST control)
- binding signal (ETV1): 1.13 fold enrichment (6-mer frequency, TF over GST control)
